Active and inactive are the calls of the source. How the source made its calls: active means hit-call score of the fitted dose curve at least 0.9, where 1 is the maximum; inactive means score below 0.9.
What was measured:
[1] = read-out: Macrophage colony-stimulating factor (MCSF), CSF1 (gene 1435); assay: BSK_CASM3C_MCSF: BioMAP Diversity Plus: CASM3C Assay for Macrophage colony-stimulating factor (MCSF) Biomarker Activity (AID 2283044); settings: primary human coronary artery smooth muscle cells; actives raise or lower the signal;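 further: M-CSF protein amount quantified by ELISA after 24 h exposure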
[2] = read-out: Low-density lipoprotein receptor (LDLR), LDLR (gene 3949); assay: BSK_CASM3C_LDLR: BioMAP Diversity Plus: CASM3C Assay for Low-density lipoprotein receptor (LDLR) Biomarker Activity (AID 2283045); settings: primary human coronary artery smooth muscle cells; actives raise or lower the signal;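 further: LDLR protein level on the cell surface quantified by ELISA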
[3] = read-out: Monocyte Chemoattractant Protein-1 (MCP1), CCL2 (gene 6347); assay: BSK_CASM3C_MCP1: BioMAP Diversity Plus: CASM3C Assay for Monocyte Chemoattractant Protein-1 (MCP1) Biomarker Activity (AID 2283046); settings: primary human coronary artery smooth muscle cells; actives raise or lower the signal;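 further: MCP-1 level quantified by ELISA 24 h after dosing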
[4] = BSK_CASM3C_Proliferation: Cell Proliferation Assessment in the BioMAP Diversity Plus: CASM3C Assay (AID 2283047); settings: primary human coronary artery smooth muscle cells;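 further: sulforhodamine B total protein stain as relative cell number at 560 nm; sub-confluent cells exposed 48 h before staining; fitted both ways against DMSO so gain or loss of cell number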
[5] = read-out: Monokine induced gamma interferon (MIG), CXCL9 (gene 4283); assay: BSK_CASM3C_MIG: BioMAP Diversity Plus: CASM3C Assay for Monokine induced gamma interferon (MIG) Biomarker Activity (AID 2283048); settings: primary human coronary artery smooth muscle cells; actives raise or lower the signal;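 further: MIG protein level measured by ELISA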
[6] = read-out: serum amyloid A (SAA), SAA1 (gene 6288); assay: BSK_CASM3C_SAA: BioMAP Diversity Plus: CASM3C Assay for serum amyloid A (SAA) Biomarker Activity (AID 2283049); settings: primary human coronary artery smooth muscle cells; actives raise or lower the signal;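 further: SAA protein level quantified by ELISA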
[7] = BSK_CASM3C_SRB: Viability Assessment in the BioMAP Diversity Plus: CASM3C Assay (AID 2283050); settings: primary human coronary artery smooth muscle cells;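 further: total protein by SRB staining as cytotoxicity measure in parallel cultures; cells exposed to compound for 24 h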
[8] = read-out: Thrombomodulin, THBD (gene 7056); assay: BSK_CASM3C_Thrombomodulin: BioMAP Diversity Plus: CASM3C Assay for Thrombomodulin Biomarker Activity (AID 2283051); settings: primary human coronary artery smooth muscle cells; actives raise or lower the signal;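 further: thrombomodulin protein level measured by ELISA 24 h after dosing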
[9] = read-out: Tissue Factor, F3 (gene 2152); assay: BSK_CASM3C_TissueFactor: BioMAP Diversity Plus: CASM3C Assay for Tissue Factor Biomarker Activity (AID 2283052); settings: primary human coronary artery smooth muscle cells; actives raise or lower the signal;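 further: cell surface tissue factor protein level read by ELISA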
[10] = read-out: Interferon-gamma inducible Protein 10 (IP10), CXCL10 (gene 3627); assay: BSK_hDFCGF_IP10: BioMAP Diversity Plus: hDFCGF Assay for Interferon-gamma inducible Protein 10 (IP10) Biomarker Activity (AID 2283053); settings: primary human foreskin fibroblasts; actives raise or lower the signal
In short: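 Primary foreskin fibroblasts, human; 24 h compound exposure; IP-10 by ELISA; bidirectional fit vs DMSO.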

[11] = read-out: Urokinase-type plasminogen activator receptor (uPAR), PLAUR (gene 5329); assay: BSK_CASM3C_uPAR: BioMAP Diversity Plus: CASM3C Assay for Urokinase-type plasminogen activator receptor (uPAR) Biomarker Activity (AID 2283054); settings: primary human coronary artery smooth muscle cells; actives raise or lower the signal;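 further: cell-surface uPAR protein level quantified by ELISA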
[12] = read-out: Vascular cell adhesion molecule 1 (VCAM1), VCAM1 (gene 7412); assay: BSK_CASM3C_VCAM1: BioMAP Diversity Plus: CASM3C Assay for Vascular cell adhesion molecule 1 (VCAM1) Biomarker Activity (AID 2283055); settings: primary human coronary artery smooth muscle cells; actives raise or lower the signal;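 further: VCAM-1 protein level quantified by ELISA on the cells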
[13] = read-out: Collagen III, COL3A1 (gene 1281); assay: BSK_hDFCGF_CollagenIII: BioMAP Diversity Plus: hDFCGF Assay for Collagen III Biomarker Activity (AID 2283056); settings: primary human foreskin fibroblasts; actives raise or lower the signal
In short: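 Human foreskin primary fibroblasts were exposed to test chemicals for 24 h, after which collagen III was quantified by ELISA. Activity was fitted bidirectionally against DMSO as negative control and baseline.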

[14] = read-out: Epidermal growth factor receptor (EGFR), EGFR (gene 1956); assay: BSK_hDFCGF_EGFR: BioMAP Diversity Plus: hDFCGF Assay for Epidermal growth factor receptor (EGFR) Biomarker Activity (AID 2283057); settings: primary human foreskin fibroblasts; actives raise or lower the signal
In short: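 hDFCGF system, primary human foreskin fibroblasts; compound 24 h; EGFR measured by ELISA; DMSO = negative control/baseline; bidirectional fitting.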

[15] = read-out: Interleukin-8 (IL8), CXCL8 (gene 3576); assay: BSK_hDFCGF_IL8: BioMAP Diversity Plus: hDFCGF Assay for Interleukin-8 (IL8) Biomarker Activity (AID 2283058); settings: primary human foreskin fibroblasts; actives raise or lower the signal
In short: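 hDFCGF human dermal fibroblasts; 24 h chemical exposure; IL-8 by ELISA; bidirectional curve fit vs DMSO baseline; gain or loss of signal scored.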

[16] = BSK_hDFCGF_Proliferation: Cell Proliferation Assessment in the BioMAP Diversity Plus: hDFCGF Assay (AID 2283059); settings: primary human foreskin fibroblasts;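 further: curves fitted for both rise and fall of signal versus DMSO baseline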
In short: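 Steps: dose primary human dermal fibroblasts (foreskin); […] fix in 10% TCA; stain with 0.1% SRB; read 560 nm; fit gain or loss of signal against DMSO.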

[17] = read-out: Macrophage colony-stimulating factor (MCSF), CSF1 (gene 1435); assay: BSK_hDFCGF_MCSF: BioMAP Diversity Plus: hDFCGF Assay for Macrophage colony-stimulating factor (MCSF) Biomarker Activity (AID 2283060); settings: primary human foreskin fibroblasts; actives raise or lower the signal
In short: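 Human foreskin primary fibroblasts were treated with test chemical for 24 h, and M-CSF was then measured by ELISA. Data were fitted bidirectionally against DMSO as the negative control and activity baseline.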

[18] = BSK_hDFCGF_SRB: Viability Assessment in the BioMAP Diversity Plus: hDFCGF Assay (AID 2283061); settings: primary human foreskin fibroblasts;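 further: cells exposed to compound for 24 h before the read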
In short: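 Human foreskin primary fibroblasts were treated with compound and assessed 24 h after dosing. Total protein was measured by sulforhodamine B staining (0.1% SRB after 10% TCA fixation, 560 nm read) as a cytotoxicity marker, with bidirectional fitting against DMSO baseline.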

[19] = read-out: TIMP metallopeptidase inhibitor 1 (TIMP1), TIMP1 (gene 7076); assay: BSK_hDFCGF_TIMP1: BioMAP Diversity Plus: hDFCGF Assay for TIMP metallopeptidase inhibitor 1 (TIMP1) Biomarker Activity (AID 2283062); settings: primary human foreskin fibroblasts; actives raise or lower the signal
In short: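 Primary human foreskin fibroblasts in the hDFCGF system were dosed with compound for 24 h, then TIMP-1 was measured by ELISA. Activity was fitted bidirectionally relative to DMSO control; parallel SRB staining assessed cytotoxicity.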

[20] = read-out: Monokine induced gamma interferon (MIG), CXCL9 (gene 4283); assay: BSK_hDFCGF_MIG: BioMAP Diversity Plus: hDFCGF Assay for Monokine induced gamma interferon (MIG) Biomarker Activity (AID 2283063); settings: primary human foreskin fibroblasts; actives raise or lower the signal
In short: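 ELISA read-out of MIG from primary human dermal fibroblasts 24 h post-dosing. Gain or loss of signal fitted bidirectionally, DMSO as baseline.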

Measured: AC50

O=c1oc2ccccc2c(O)c1C(CC(O)c1ccc(-c2ccc(Br)cc2)cc1)c1ccccc1 (stereo not given)
inactive: [5] | [8] | [15] | [19]
active: [1] 16.3 µM | [2] 19.1 µM | [3] 7.44 µM | [4] 19.1 µM | [6] 0.0998 µM | [7] 13.9 µM | [9] 16.2 µM | [10] 5.38 µM | [11] 21.8 µM | [12] 5.57 µM | [13] 0.632 µM | [14] 4.73 µM | [16] 5.25 µM | [17] 5.57 µM | [18] 5.28 µM | [20] 11.2 µM

Cc1cc(C)cc(C)c1
inactive: all assays above

CCOP(=O)(OCC)OC(=CCl)c1ccc(Cl)cc1Cl
inactive: [5] | [8] | [14] | [15]
active: [1] 31.7 µM | [2] 28.3 µM | [3] 28 µM | [4] 28.5 µM | [6] 29.6 µM | [7] 29.5 µM | [9] 24.9 µM | [10] 36.4 µM | [11] 30.2 µM | [12] 33.8 µM | [13] 25.6 µM | [16] 37.4 µM | [17] 31 µM | [18] 30.8 µM | [19] 30.1 µM | [20] 30.7 µM

— PubChem BioAssay (EPA / NIEHS)
